# ± gives the standard deviation of the averaged measurements.
# What was measured:
# Assay in all cases: promoter activity interaction Z-score (Lux/OD deviation from empty-vector control); higher = stronger promoter induction by the compound
# [1] = system: E. coli BW25113 acrABp lux reporter
# How it was run: (§1)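 OD600 and luminescence of E. coli BW25113 reporter cultures (40 µl LB Lennox, 384-well plates, 37°C) were measured every 30 min for 12 h. Integration ran over 0–8 h for wild type or 1–9 h for deletion strains, and wells with growth below 10% of the median were dropped. The score is the Z-transformed residual of growth-normalised luminescence fitted against a control.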
# [2] = system: E. coli BW25113 micFp lux reporter
# How it was run: as §1
# [3] = system: E. coli BW25113 ompFp lux reporter
# How it was run: as §1
# [4] = system: E. coli BW25113 robp lux reporter
# How it was run: as §1
# [5] = system: E. coli BW25113 soxSp lux reporter
# How it was run: as §1
# [6] = system: E. coli BW25113 tolCp lux reporter
# How it was run: as §1
# [7] = 20.7 µg/ml, genetic background: wild type
# [8] = 20.7 µg/ml, genetic background: ΔmarA
# [9] = 20.7 µg/ml, genetic background: Δrob
# [10] = 20.7 µg/ml, genetic background: ΔsoxS
# [11] = 41.4 µg/ml, genetic background: wild type
# [12] = 41.4 µg/ml, genetic background: ΔmarA
# [13] = 41.4 µg/ml, genetic background: Δrob
# [14] = 41.4 µg/ml, genetic background: ΔsoxS
# [15] = 82.8 µg/ml, genetic background: wild type
# [16] = 82.8 µg/ml, genetic background: ΔmarA
# [17] = 82.8 µg/ml, genetic background: Δrob
# [18] = 82.8 µg/ml, genetic background: ΔsoxS
# [19] = 165.6 µg/ml, genetic background: wild type
# [20] = 165.6 µg/ml, genetic background: ΔmarA
# [21] = 165.6 µg/ml, genetic background: Δrob
# [22] = 165.6 µg/ml, genetic background: ΔsoxS
compound,measurement,setting,value
CN(C)C(=N)NC(=N)N [Metformin],promoter activity interaction Z-score,[1]; [7],-0.326 ± 0.14
same,promoter activity interaction Z-score,[1]; [8],0.815 ± 0.45
same,promoter activity interaction Z-score,[1]; [9],-0.31 ± 0.23
same,promoter activity interaction Z-score,[1]; [10],-0.0221 ± 0.28
same,promoter activity interaction Z-score,[1]; [11],-0.0908 ± 0.043
same,promoter activity interaction Z-score,[1]; [12],0.174 ± 0.41
same,promoter activity interaction Z-score,[1]; [13],0.377 ± 0.017
same,promoter activity interaction Z-score,[1]; [14],-0.0209 ± 0.61
same,promoter activity interaction Z-score,[1]; [15],-0.145 ± 0.14
same,promoter activity interaction Z-score,[1]; [16],0.000785 ± 1.4
same,promoter activity interaction Z-score,[1]; [17],0.271 ± 0.043
same,promoter activity interaction Z-score,[1]; [18],-0.155 ± 0.2
same,promoter activity interaction Z-score,[1]; [19],-0.249 ± 0.13
same,promoter activity interaction Z-score,[1]; [20],0.575 ± 0.81
same,promoter activity interaction Z-score,[1]; [21],0.41 ± 0.17
same,promoter activity interaction Z-score,[1]; [22],0.11 ± 0.051
same,promoter activity interaction Z-score,[2]; [7],-0.368 ± 0.019
same,promoter activity interaction Z-score,[2]; [8],-0.0629 ± 0.04
same,promoter activity interaction Z-score,[2]; [9],-0.153 ± 0.082
same,promoter activity interaction Z-score,[2]; [10],-0.139 ± 0.14
same,promoter activity interaction Z-score,[2]; [11],-0.177 ± 0.23
same,promoter activity interaction Z-score,[2]; [12],-0.102 ± 0.12
same,promoter activity interaction Z-score,[2]; [13],-0.0244 ± 0.0094
same,promoter activity interaction Z-score,[2]; [14],-0.233 ± 0.015
same,promoter activity interaction Z-score,[2]; [15],-0.161 ± 0.16
same,promoter activity interaction Z-score,[2]; [16],-0.0653 ± 0.072
same,promoter activity interaction Z-score,[2]; [17],-0.0658 ± 0.068
same,promoter activity interaction Z-score,[2]; [18],-0.0678 ± 0.068
same,promoter activity interaction Z-score,[2]; [19],-0.544 ± 0.37
same,promoter activity interaction Z-score,[2]; [20],-0.151 ± 0.025
same,promoter activity interaction Z-score,[2]; [21],-0.0629 ± 0.08
same,promoter activity interaction Z-score,[2]; [22],-0.000873 ± 0.19
same,promoter activity interaction Z-score,[3]; [7],-0.191 ± 0.037
same,promoter activity interaction Z-score,[3]; [8],0.332 ± 0.047
same,promoter activity interaction Z-score,[3]; [9],-0.324 ± 0.2
same,promoter activity interaction Z-score,[3]; [10],-0.0538 ± 0.13
same,promoter activity interaction Z-score,[3]; [11],-0.037 ± 0.014
same,promoter activity interaction Z-score,[3]; [12],-0.125 ± 0.2
same,promoter activity interaction Z-score,[3]; [13],0.267 ± 0.2
same,promoter activity interaction Z-score,[3]; [14],0.0362 ± 0.37
same,promoter activity interaction Z-score,[3]; [15],0.036 ± 0.056
same,promoter activity interaction Z-score,[3]; [16],0.0389 ± 0.14
same,promoter activity interaction Z-score,[3]; [17],0.322 ± 0.37
same,promoter activity interaction Z-score,[3]; [18],0.0576 ± 0.088
same,promoter activity interaction Z-score,[3]; [19],-0.153 ± 0.11
same,promoter activity interaction Z-score,[3]; [20],0.766 ± 0.041
same,promoter activity interaction Z-score,[3]; [21],0.44 ± 0.62
same,promoter activity interaction Z-score,[3]; [22],0.813 ± 0.41
same,promoter activity interaction Z-score,[4]; [7],0.282 ± 0.18
same,promoter activity interaction Z-score,[4]; [8],0.497 ± 0.0053
same,promoter activity interaction Z-score,[4]; [9],-0.187 ± 0.91
same,promoter activity interaction Z-score,[4]; [10],0.397 ± 1.1
same,promoter activity interaction Z-score,[4]; [11],-0.109 ± 0.24
same,promoter activity interaction Z-score,[4]; [12],0.171 ± 0.31
same,promoter activity interaction Z-score,[4]; [13],0.416 ± 0.36
same,promoter activity interaction Z-score,[4]; [14],0.638 ± 1.1
same,promoter activity interaction Z-score,[4]; [15],0.336 ± 0.065
same,promoter activity interaction Z-score,[4]; [16],0.0784 ± 0.21
same,promoter activity interaction Z-score,[4]; [17],0.39 ± 0.41
same,promoter activity interaction Z-score,[4]; [18],0.405 ± 0.19
same,promoter activity interaction Z-score,[4]; [19],-0.305 ± 0.39
same,promoter activity interaction Z-score,[4]; [20],0.28 ± 0.035
same,promoter activity interaction Z-score,[4]; [21],0.519 ± 0.11
same,promoter activity interaction Z-score,[4]; [22],0.649 ± 0.18
same,promoter activity interaction Z-score,[5]; [7],-0.232 ± 0.14
same,promoter activity interaction Z-score,[5]; [8],0.132 ± 0.02
same,promoter activity interaction Z-score,[5]; [9],-0.07 ± 0.0035
same,promoter activity interaction Z-score,[5]; [10],0.26 ± 0.056
same,promoter activity interaction Z-score,[5]; [11],-0.046 ± 0.095
same,promoter activity interaction Z-score,[5]; [12],0.0673 ± 0.055
same,promoter activity interaction Z-score,[5]; [13],0.0305 ± 0.041
same,promoter activity interaction Z-score,[5]; [14],0.0287 ± 0.19
same,promoter activity interaction Z-score,[5]; [15],0.0138 ± 0.19
same,promoter activity interaction Z-score,[5]; [16],-0.0135 ± 0.017
same,promoter activity interaction Z-score,[5]; [17],0.0262 ± 0.22
same,promoter activity interaction Z-score,[5]; [18],-0.0818 ± 0.083
same,promoter activity interaction Z-score,[5]; [19],-0.199 ± 0.039
same,promoter activity interaction Z-score,[5]; [20],-0.0313 ± 0.093
same,promoter activity interaction Z-score,[5]; [21],-0.191 ± 0.24
same,promoter activity interaction Z-score,[5]; [22],0.0168 ± 0.089
same,promoter activity interaction Z-score,[6]; [7],-0.594 ± 0.2
same,promoter activity interaction Z-score,[6]; [8],1.15 ± 1.7
same,promoter activity interaction Z-score,[6]; [9],-0.505 ± 0.25
same,promoter activity interaction Z-score,[6]; [10],-0.306 ± 0.74
same,promoter activity interaction Z-score,[6]; [11],-0.0152 ± 1.1
same,promoter activity interaction Z-score,[6]; [12],-0.186 ± 1
same,promoter activity interaction Z-score,[6]; [13],0.0225 ± 0.69
same,promoter activity interaction Z-score,[6]; [14],-0.32 ± 0.57
same,promoter activity interaction Z-score,[6]; [15],0.0793 ± 0.27
same,promoter activity interaction Z-score,[6]; [16],0.276 ± 0.67
same,promoter activity interaction Z-score,[6]; [17],-0.546 ± 0.36
same,promoter activity interaction Z-score,[6]; [18],0.0771 ± 1.1
same,promoter activity interaction Z-score,[6]; [19],-0.144 ± 0.74
same,promoter activity interaction Z-score,[6]; [20],0.284 ± 1.1
same,promoter activity interaction Z-score,[6]; [21],-0.698 ± 0.026
same,promoter activity interaction Z-score,[6]; [22],0.3 ± 0.58
